According to the supplement of paper PMC10849652:
About 7,900 targets were measured; listed, in parts, are those with a hit and a random draw of the rest. About 0.6% of all pairs of compound and target were hits.

What follows are targets tested with c1cn2cc(-c3ccc4cn[nH]c4c3)nc(Nc3ccc(N4CCOCC4)cc3)c2n1 [entospletinib] (assay: log2 fold change, soluble protein after heating vs DMSO (PISA); higher = thermal stabilisation; K562 cells, 10 uM, 30 min; active = over 0.2 and 3.5 SD of the protein, either way, in both replicates (recomputed)).
Summary of the method: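 K562 cells at 2×10^6 cells/mL were exposed to 10 μM compound for 30 min, then aliquots were heated for 3 min across 48°C-58°C, pooled, and extracted in PBS containing 0.5% NP-40 at 4°C. The supernatant after 21,000xg for 90 min was taken as soluble protein and measured by TMTpro 16plex LC-MS/MS with channel sums equalised. Thermal stability is reported relative to control samples, with values from duplicates. Fold changes are given on a log2 scale.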

UniProt P13473, sequence (P13473 whole entry, looked up): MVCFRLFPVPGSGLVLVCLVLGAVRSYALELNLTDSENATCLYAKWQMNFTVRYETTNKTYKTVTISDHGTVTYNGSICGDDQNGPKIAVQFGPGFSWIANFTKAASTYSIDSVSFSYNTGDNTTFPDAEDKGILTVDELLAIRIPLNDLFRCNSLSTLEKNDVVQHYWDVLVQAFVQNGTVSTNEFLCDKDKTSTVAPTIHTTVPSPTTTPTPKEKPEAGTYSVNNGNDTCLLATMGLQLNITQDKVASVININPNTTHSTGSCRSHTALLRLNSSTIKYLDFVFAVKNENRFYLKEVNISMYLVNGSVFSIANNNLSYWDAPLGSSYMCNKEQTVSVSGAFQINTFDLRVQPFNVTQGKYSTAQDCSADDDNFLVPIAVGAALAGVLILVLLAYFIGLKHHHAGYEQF
UniProt Q12905, sequence (Q12905 whole entry, looked up): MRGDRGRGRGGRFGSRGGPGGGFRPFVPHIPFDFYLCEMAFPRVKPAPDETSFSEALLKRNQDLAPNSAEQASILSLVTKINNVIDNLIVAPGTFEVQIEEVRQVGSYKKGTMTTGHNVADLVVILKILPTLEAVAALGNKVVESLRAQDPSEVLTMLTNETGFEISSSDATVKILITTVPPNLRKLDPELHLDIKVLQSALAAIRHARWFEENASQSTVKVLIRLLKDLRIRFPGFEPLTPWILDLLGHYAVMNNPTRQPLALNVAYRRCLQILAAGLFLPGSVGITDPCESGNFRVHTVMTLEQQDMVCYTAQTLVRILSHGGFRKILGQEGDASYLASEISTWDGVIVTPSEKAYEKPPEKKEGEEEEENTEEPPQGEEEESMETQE
UniProt O94889, sequence (O94889 whole entry, looked up): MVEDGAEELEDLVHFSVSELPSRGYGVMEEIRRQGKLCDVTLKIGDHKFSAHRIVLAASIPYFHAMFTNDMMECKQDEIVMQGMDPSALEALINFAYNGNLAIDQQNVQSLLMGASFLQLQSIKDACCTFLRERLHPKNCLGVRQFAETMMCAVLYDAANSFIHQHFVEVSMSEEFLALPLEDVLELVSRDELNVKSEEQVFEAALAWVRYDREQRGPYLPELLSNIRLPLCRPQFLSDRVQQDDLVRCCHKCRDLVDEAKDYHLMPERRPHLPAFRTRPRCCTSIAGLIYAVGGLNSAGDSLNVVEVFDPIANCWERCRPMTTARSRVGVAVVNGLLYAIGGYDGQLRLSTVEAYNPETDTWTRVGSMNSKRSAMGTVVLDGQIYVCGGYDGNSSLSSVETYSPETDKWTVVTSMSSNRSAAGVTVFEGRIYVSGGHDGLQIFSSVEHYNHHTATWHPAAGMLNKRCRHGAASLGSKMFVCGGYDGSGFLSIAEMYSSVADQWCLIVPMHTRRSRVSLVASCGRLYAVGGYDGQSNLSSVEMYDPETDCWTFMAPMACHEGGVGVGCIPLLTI
UniProt P49006, sequence (P49006 whole entry, looked up): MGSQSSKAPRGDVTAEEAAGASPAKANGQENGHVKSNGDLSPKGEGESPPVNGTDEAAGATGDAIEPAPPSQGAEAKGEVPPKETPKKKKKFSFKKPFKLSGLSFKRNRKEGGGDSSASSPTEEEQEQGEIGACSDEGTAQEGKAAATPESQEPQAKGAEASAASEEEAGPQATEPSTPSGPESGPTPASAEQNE
UniProt Q6NUT3, sequence (Q6NUT3 whole entry, looked up): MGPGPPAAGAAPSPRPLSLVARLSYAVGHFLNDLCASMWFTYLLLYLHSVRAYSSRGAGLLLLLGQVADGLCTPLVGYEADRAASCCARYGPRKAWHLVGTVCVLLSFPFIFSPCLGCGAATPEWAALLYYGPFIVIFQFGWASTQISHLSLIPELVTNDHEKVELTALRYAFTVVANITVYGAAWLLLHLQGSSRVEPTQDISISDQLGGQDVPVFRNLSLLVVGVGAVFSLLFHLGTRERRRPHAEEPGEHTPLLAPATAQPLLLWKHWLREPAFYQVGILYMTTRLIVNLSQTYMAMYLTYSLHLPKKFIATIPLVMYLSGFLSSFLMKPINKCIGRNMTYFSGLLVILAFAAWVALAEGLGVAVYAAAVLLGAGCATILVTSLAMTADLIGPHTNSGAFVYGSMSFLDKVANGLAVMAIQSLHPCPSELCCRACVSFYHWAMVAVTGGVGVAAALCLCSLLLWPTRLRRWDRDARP
UniProt Q07666, sequence (Q07666 whole entry, looked up): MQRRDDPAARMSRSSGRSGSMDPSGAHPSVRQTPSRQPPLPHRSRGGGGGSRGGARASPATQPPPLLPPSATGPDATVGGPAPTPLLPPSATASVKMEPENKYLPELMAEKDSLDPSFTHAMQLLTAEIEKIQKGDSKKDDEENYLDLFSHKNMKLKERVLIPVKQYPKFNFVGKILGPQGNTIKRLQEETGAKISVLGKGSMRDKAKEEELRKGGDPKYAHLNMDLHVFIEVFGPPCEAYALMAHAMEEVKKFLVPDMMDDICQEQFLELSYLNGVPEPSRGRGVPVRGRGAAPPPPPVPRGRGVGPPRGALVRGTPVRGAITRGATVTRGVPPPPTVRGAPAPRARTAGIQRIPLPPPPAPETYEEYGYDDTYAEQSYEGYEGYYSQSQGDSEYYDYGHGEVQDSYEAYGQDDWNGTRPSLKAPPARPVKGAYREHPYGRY
UniProt Q2M2Z5, sequence (Q2M2Z5 whole entry, looked up): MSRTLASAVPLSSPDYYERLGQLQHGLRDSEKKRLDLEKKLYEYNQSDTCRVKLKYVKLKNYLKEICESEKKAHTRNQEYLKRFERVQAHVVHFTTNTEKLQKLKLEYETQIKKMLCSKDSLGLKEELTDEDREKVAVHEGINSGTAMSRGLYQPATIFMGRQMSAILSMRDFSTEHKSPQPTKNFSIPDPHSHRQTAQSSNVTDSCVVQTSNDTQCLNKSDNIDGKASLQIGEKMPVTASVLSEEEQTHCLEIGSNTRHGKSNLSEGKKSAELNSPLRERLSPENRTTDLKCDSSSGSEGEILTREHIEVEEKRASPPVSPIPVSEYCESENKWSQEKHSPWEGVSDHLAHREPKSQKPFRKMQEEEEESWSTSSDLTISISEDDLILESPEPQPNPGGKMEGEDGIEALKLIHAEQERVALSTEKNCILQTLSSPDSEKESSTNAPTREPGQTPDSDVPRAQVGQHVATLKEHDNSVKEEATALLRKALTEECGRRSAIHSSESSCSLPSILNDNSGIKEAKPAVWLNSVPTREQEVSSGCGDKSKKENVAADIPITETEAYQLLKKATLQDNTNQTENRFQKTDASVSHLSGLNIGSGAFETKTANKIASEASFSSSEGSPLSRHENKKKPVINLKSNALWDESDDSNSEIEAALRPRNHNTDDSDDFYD
UniProt P23276, sequence (P23276 whole entry, looked up): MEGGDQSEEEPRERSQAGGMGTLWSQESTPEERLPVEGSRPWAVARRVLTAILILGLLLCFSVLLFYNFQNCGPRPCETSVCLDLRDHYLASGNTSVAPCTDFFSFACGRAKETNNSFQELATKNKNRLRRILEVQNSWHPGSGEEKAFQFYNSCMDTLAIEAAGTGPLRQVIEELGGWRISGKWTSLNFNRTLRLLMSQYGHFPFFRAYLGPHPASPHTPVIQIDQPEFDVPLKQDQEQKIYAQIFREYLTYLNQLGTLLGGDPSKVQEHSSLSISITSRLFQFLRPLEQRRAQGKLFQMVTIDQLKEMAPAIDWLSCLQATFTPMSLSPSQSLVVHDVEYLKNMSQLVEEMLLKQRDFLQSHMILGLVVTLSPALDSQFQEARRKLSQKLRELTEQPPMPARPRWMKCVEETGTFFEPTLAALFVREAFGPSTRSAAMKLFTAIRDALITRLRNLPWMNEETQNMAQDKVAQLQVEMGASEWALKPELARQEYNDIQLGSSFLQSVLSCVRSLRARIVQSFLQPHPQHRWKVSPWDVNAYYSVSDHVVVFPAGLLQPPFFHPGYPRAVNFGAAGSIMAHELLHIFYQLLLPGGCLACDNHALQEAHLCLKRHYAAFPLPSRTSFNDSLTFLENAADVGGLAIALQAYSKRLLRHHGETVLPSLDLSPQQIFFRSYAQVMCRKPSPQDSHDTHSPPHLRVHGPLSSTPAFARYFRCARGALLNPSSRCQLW
UniProt Q9NUN5, sequence (Q9NUN5 whole entry, looked up): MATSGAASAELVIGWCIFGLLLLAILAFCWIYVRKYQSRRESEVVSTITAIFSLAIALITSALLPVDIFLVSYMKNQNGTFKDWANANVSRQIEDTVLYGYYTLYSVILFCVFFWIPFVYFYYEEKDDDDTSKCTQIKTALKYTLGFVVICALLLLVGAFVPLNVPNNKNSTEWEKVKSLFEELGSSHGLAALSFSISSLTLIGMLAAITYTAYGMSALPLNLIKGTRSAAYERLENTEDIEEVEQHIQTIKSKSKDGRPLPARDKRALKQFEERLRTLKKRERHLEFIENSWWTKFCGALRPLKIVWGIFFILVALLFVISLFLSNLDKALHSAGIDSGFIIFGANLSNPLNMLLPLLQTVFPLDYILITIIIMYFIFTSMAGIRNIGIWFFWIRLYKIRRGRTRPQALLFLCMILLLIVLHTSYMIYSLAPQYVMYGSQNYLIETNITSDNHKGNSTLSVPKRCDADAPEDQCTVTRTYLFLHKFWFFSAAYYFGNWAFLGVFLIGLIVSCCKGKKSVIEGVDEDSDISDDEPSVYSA

log2 fold change, inactive:
LEO1 (UniProt Q8WVC0) -0.094
MARCKSL1 (UniProt P49006) -0.005
LENG8 (UniProt Q96PV6) 0.131
KLHL18 (UniProt O94889) -0.016
KDM3B (UniProt Q7LBC6) -0.027
LAMP2 isoform 2 (UniProt P13473) 0.033
MAP2K7 isoform 4 (UniProt O14733) -0.009
KEL (UniProt P23276) -0.023
MAGEA8 (UniProt P43361) 0.125
MAST4 (UniProt O15021) -0.052
KIF2C (UniProt Q99661) -0.097
ILF2 (UniProt Q12905) -0.103
LMBRD1 (UniProt Q9NUN5) -0.03
MARK2 (UniProt E9PC69) 0.029
KPNA6 (UniProt O60684) -0.021
KIF13A (UniProt Q9H1H9) 0.066
MAP4K5 (UniProt Q9Y4K4) -0.065
KHDRBS1 (UniProt Q07666) 0.189
KIZ (UniProt Q2M2Z5) -0.105
MFSD8 (UniProt Q8NHS3) 0.053
MIF (UniProt P14174) 0.111
LARP4 isoform 4 (UniProt Q71RC2) 0.095
KIF1B isoform 4 (UniProt O60333) -0.013
LARP7 isoform 3 (UniProt Q4G0J3) 0.006
IRF2BPL (UniProt Q9H1B7) 0.001
LAMP2 (UniProt P13473) 0.023
MFSD11 (UniProt O43934) 0.109
KHDC4 (UniProt Q7Z7F0) -0.051
MED12 isoform 2 (UniProt Q93074) 0.177
MFN2 (UniProt O95140) -0.004
MFSD1 isoform 6 (UniProt Q9H3U5) 0.013
MFSD12 isoform 3 (UniProt Q6NUT3) -0.089
MICU2 (UniProt Q8IYU8) 0.019
